High-throughput results from PubChem.
PostGolgi ctrl – growth inhibition of yeast control strain, primary screen, counter-screen for post-Golgi transport modulator project | efflux-deficient yeast background strain, growth absorbance A615, 16 h | inhibition, % at 10 µM | 5% of 98,000 active | AID 738, 2007
CYP2C9 activ – human CYP2C9 activators, primary screen, biochemical, luminescence | Cytochrome P450 2C9 (Homo sapiens), P11712 | recombinant CYP2C9, luciferin-H conversion; active compounds read high; factor 1 = untreated enzyme, 0 = blocked | activation factor at 5 µM | 1.4% of 96,000 active;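 active = activation factor of 2 or more for CYP2C9 at a 5 µM dose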;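 also: 0 = sulfaphenazole-blocked wells and 1 = vehicle-only wells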
CYP2C19 activ – human CYP2C19 activators, primary screen, biochemical, luminescence; AID 1025, 2008; recombinant CYP2C19, luciferin-H EGE luminescence; active compounds read high; 0 = fully inhibited enzyme, 1 = untreated enzyme; 96,000 tested, under 10 active; Cytochrome P450 2C19 (Homo sapiens), P33261; activation factor at 5 µM;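 active = activation factor of at least 2 at 5 µM in the primary screen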;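 also: 0 = wells with 2.5 mM tranylcypromine and 1 = vehicle-only wells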
CYP2C9 inhib – blockers of cytochrome P450 2C9 activity – biochemical, luminescence, ADME assay, primary screen; P11712; inhibition, % at 5 µM; 20% of 96,000 active; CYP2C9 Supersomes, luciferin-H conversion;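 active = blocking of liver enzyme CYP2C9 beyond about 50% at 5 µM, limit read from the data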
CYP2C19 inh – blockers of cytochrome P450 2C19 activity – biochemical, luminescence, ADME assay, primary screen. P33261. CYP2C19 Supersomes, luciferin-H EGE luminescence, 30 min. inhibition, % at 5 µM. 21% of 96,000 active. AID 778, 2007;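 active = CYP2C19 inhibition above a set limit at 5 µM in the primary screen, cut at about 50% in these data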;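 also: plate controls were negative control wells for no effect and 2.5 mM tranylcypromine positive control for full effect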
PostGolgi yeast – phenotypic screen on post-Golgi transport, primary screen | post-Golgi transport phenotypic cell assay | inhibition, % at 10 µM | 0.9% of 98,000 active | AID 739, 2007;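 also: yeast cells grown in 1536-well plates; yeast grown about 18 h at 30C before absorbance read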
Numbers without * were called inactive; . = not tested or not shown. Compounds with a hit are over-represented: about 32% of the library has one in this group of screens. Rule as the data show it, unless noted: active = inhibition above about 30%; inactive = the rest.

SMILES	PostGolgi ctrl	CYP2C9 activ	CYP2C19 activ	CYP2C9 inhib	CYP2C19 inh	PostGolgi yeast
CC(SCc1ccccc1)C(=O)NC1CCCC1 (configuration not stated)	2	0.3	0.2	74*	83*	-4
COc1ccc(CC(=O)NCC2(c3ccc(OC)c(OC)c3)CCOCC2)cc1	7	1	0.9	2	10	1
CCOC(=O)c1c(-c2cccs2)csc1NC(=O)C(C)(C)C	2	0.6	1.1	43	-13	1
CN(C(=O)CSc1nc2c(c(=O)[nH]1)CCCC2)C1CCCCC1	3	0.3	0.8	69*	22	1
COc1cc(Cn2c(N)c(C#N)c3nc4ccccc4nc32)cc(OC)c1	0	0.4	1.1	56*	-6	3
COc1ccc(C)cc1NC(=O)CSc1nnc(COc2ccc(Cl)cc2)n1Cc1ccco1	40*	0.9	0.8	7	17	-3
O=C(NCc1cccnc1)c1cccc(NC(=O)c2ccco2)c1	-3	.	.	.	.	0
Cc1sc(NC(=O)c2ccco2)c(C(c2cccnc2)N2CCN(C)CC2)c1C (configuration not stated)	15	0.8	0.9	23	9	-4
O=C(Nc1ccc(Cc2ccncc2)cc1)c1ccc(Cl)c([N+](=O)[O-])c1	78*	0.2	0.2	76*	77*	67*
Cc1ccc(-n2ccc(=O)c(-c3ccnc(SCc4cccc(Cl)c4)n3)n2)cc1	19	0.4	0.8	56*	20	-12
COCCCn1c2nc3ccccc3nc2c2c(=O)n(-c3ccccc3OC)cnc21	4	0.5	0.5	49	54*	34*
COc1cccc(-n2c(Cc3cc(=O)[nH]c(=O)[nH]3)nnc2SCC(=O)N2CCCCC2)c1	13	1.2	1	-19	2	-5
Cn1c(=O)c2c(ncn2CC(=O)NCc2cccnc2)n(C)c1=O	4	0.9	1	10	-4	4
CCCn1nnc(NC(=O)C(C)Oc2ccc(Cl)cc2Cl)n1 (configuration not stated)	7	0.8	0.7	21	26	-1
Nc1c(C(=O)NCc2ccc3c(c2)OCO3)c2nc3ccccc3nc2n1CCCN1CCOCC1	15	0.6	0.3	44	69*	21
COc1ccc(Cc2nnc(SCc3c(C)noc3C)n2C2CCCCC2)cc1OC	2	1	0.8	-4	17	-3
CCC(c1nnnn1Cc1ccccc1)N1CCN(C(=O)c2ccco2)CC1 (configuration not stated)	3	0.8	0.7	16	26	-4
O=C(O)c1ccccc1S(=O)(=O)Cc1ccccc1	9	0.9	1	8	1	4
CC(=O)OC(C)(C)C#CCN1CCCC1	7	1.1	1.1	-11	-10	1
CCOC(=O)/C=C(\C)Nc1cc(C)nn1-c1ccccc1	-1	1.1	1	-10	3	0
COCCCN1C(=O)C(=O)/C(=C(/O)c2ccc(OCC(C)C)cc2C)C1c1cccnc1 (configuration not stated)	17	1	1	-3	0	-4
Cn1c(SCC(=O)N(Cc2ccccc2)C(C)(C)C)nc2ccccc21	27	1.4	0.5	-38	50*	-5
CCN(CC)S(=O)(=O)c1ccc2c(c1)c(=O)c(C(=O)NCCOC)cn2C	7	0.7	1	31	1	-1
CCCCn1nnnc1SCC(=O)Nc1ccc(C)cc1	-2	0.6	0.3	36	71*	-4
Cc1ccccc1OC(C)c1nc(-c2ccccc2)no1 (configuration not stated)	0	0.3	0.3	73*	70*	-12
COc1ccc(C(=O)CSc2nnc(-c3cccnc3)n2Cc2ccco2)cc1	5	0.4	0.5	57*	53*	2
COCCN(C(=O)CSc1nnc(Nc2ccccc2F)s1)c1c(N)n(Cc2ccccc2)c(=O)[nH]c1=O	-3	0.4	0.7	62*	32	-5
CCC(OC(=O)c1cc2sccc2n1C)C(=O)NCC1CCCO1 (configuration not stated)	18	0.9	0.8	11	25	1
Cc1ccc(C)n1CCN1CCN(CC(=O)Nc2cc(C(F)(F)F)ccc2Cl)CC1	0	0.6	0.8	45	16	2
Cc1cccc(N2CCN(C(=O)C3CCCN(S(=O)(=O)c4cnc[nH]4)C3)CC2C)c1 (configuration not stated)	3	.	.	.	.	1
